Most compounds without a hit are left out; they make up all but 7.4% or so of the library.
SMN2 splice enh – enhancers of SMN2 splice variant expression; HEK293 SMN2-luciferase splicing reporter, luminescence, 30-36 h; AID 1458; Potency, µM (titrated, usually from 46.1 µM), without a hit: at the highest dose activity change, positive = activation, actives largely listed as activators; hit rate 2.8% among 210,000; also: % of control where 0% means no effect; nearly all actives have a fitted effect of over 55% in size
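HEK293 cells carry an SMN2 […]–luciferase reporter in which exon 7 inclusion puts luciferase in frame. Cells were plated 10-12 h before compound addition, then incubated 30-36 h at 37C. ONE-Glo luminescence was read; sodium butyrate at 4.5 mM final served as control.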
FLuc counter – counter-screen for miR-21 project: firefly luciferase inhibitors or activators; purified FLuc, Km substrates, luminescence inhibition; Potency, µM (series often up to 57.5 µM), without a hit: at the highest dose activity change, negative = inhibition, usual class: inhibitors; hit rate 6.9% among 360,000; AID 588342;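 also: plate controls were vehicle for no effect and reference inhibitor for full effect; nearly all actives have a fitted effect of over 55% in size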
Target sequence (P08659 whole entry, looked up): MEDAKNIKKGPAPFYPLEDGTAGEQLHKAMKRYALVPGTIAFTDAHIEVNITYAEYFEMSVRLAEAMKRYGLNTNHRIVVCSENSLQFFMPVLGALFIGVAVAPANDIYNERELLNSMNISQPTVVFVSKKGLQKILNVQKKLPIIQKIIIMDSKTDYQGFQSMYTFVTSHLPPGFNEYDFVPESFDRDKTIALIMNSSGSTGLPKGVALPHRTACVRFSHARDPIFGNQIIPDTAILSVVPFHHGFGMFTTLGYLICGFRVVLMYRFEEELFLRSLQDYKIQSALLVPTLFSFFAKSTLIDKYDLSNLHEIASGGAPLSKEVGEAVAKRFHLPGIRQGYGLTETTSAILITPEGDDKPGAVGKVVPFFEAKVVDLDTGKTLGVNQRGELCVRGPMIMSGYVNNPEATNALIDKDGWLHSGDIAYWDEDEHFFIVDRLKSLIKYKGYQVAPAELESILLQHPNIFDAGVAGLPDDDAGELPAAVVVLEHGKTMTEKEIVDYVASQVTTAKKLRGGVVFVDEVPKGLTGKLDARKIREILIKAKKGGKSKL
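Purified P. pyralis luciferase (10nM final) with 10uM D-luciferin and 10uM ATP (Km levels) in 50mM Tris acetate pH 7.5, 10mM Mg acetate, 0.01% Tween-20, 0.05% BSA; qHTS 6-point titration, ~60 µM downward; luminescence read.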
ELG1 genotox – genotoxicity induction in ELG1-luciferase HEK293T cells; HEK293T ELG1-luciferase reporter, luminescence, 16 h; hit rate 1.3% among 330,000; Potency, µM (series often up to 46 µM), inactives show at the top dose activity change, positive = activation, most hits filed as activators; also: % of control where 0% means no effect; nearly all actives have a fitted effect of over 60% in size
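Genotoxic stress is detected as increased luminescence from luciferase-tagged ELG1 in HEK293T cells, measured with ONE-Glo after a 16 hr treatment at 37 °C.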
NPC1 promoter act – activators of NPC1 promoter; Huh7 NPC1 promoter luciferase reporter, 24 h; Potency, µM (series often up to 9.22 µM), without a hit: top-dose activation, usual class: activators; hit rate 2.4% among 320,000; AID 485313; also: % of control where 0% means no effect; nearly all actives have a fitted effect of over 60% in size
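Readout is luciferase luminescence, reflecting NPC1 promoter activation in stably transfected Huh7 cells after 24 h compound exposure at 37 °C in reduced-serum medium with 10% FBS.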
Rab9 promoter act – Rab9 promoter activation; Huh7 Rab9 promoter-luciferase reporter, luminescence, 24 h; Potency, µM (titrated, usually from 9.22 µM), for inactives: top-dose activation, negative = inhibition, actives largely listed as activators; hit rate 2.8% among 320,000; AID 485297; also: % of control where 0% means no effect; nearly all actives have a fitted effect of over 60% in size
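Cell-based reporter: Huh7 stable for Rab9 promoter-driven luciferase, plated in reduced-serum medium with 10% FBS at 1500 cells/well, compound-treated 24 h at 37 °C, luminescence read after 10 min reagent.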
Active calls of the source: *; u = inconclusive; x = no result shown; [ ] = another dose, or the depositor's remark. Calls follow the shape of the dose curve; as a rule, active = well fitted curve in the direction sought with a large enough effect; inconclusive = small, poorly fitted or top-dose-only effect, or another doubt; inactive = no such curve, though single readings can be large; an effect the other way counts as inactive or inconclusive. Potency is read from the fitted curve at half-maximal effect.

SMILES	SMN2 splice enh	FLuc counter	ELG1 genotox	NPC1 promoter act	Rab9 promoter act
CCOC(=O)Cc1csc(NC(=O)/C=C/c2ccc(OC)cc2)n1	-13%	1.3µM*	-2%	29%	12%
CCOC(=O)C1CCCN(c2c(C(=O)c3ccccc3)cnc3ccc(F)cc23)C1 (stereo not drawn)	-5%	-12%	x	x	x
CCCCOc1ccc(C(=O)Nc2ccc(N3CCN(C)CC3)cc2)cc1	12%	-12%	5%	-3%	-4%
Cc1csc(NC(=O)c2nc3nc(C)cc(C)n3n2)n1	11µM*	21µM*	u	3.5µM*	4µM*
Cc1ccc(OCC(=O)NC(=S)Nc2cccc(C)n2)cc1	3%	0%	2%	-1%	-4%
O=C(Nc1ccc(Br)cc1)c1cc([N+](=O)[O-])cc([N+](=O)[O-])c1	x	2%	-15%	-1%	5%
CN(C)S(=O)(=O)Oc1ccsc1C(=O)Nc1cccc(Cl)c1	-21%	-4%	-5%	-1%	-8%
CCc1nc2c(sc3nc4c(cc32)COC(C)(C)C4)c(=O)n1CCN(CC)CC	-13%	2%	4%	-4%	-8%
CCC(C)c1ccc(NC(=O)C2CC2)cc1 (stereo not drawn)	2%	15µM*	u	16%	29%
COCCN(CCOC)C(=O)c1cc2sc3ccccc3c2s1	-18%	-16%	7%	-2%	9%
CCCCc1nc2c(c3c1C[C@H](C)OC3)CN(C(=O)N[C@@H](C)c1ccccc1)CC2	8%[9.22 µM]	x	x	x	x
Cc1ccc2nc(-c3ccc(SCC(=O)Nc4ccc5c(c4)OCCO5)nc3)[nH]c2c1	u	0.6µM*	u	3.2µM*	2.8µM*
Cc1ccc(S(=O)(=O)c2cnc(SCC(=O)Nc3ccc4c(c3)OCCO4)[nH]c2=O)cc1C	-3%	11µM*	x	x	x
COC(=O)c1sc(NC(=O)c2ccco2)nc1C	8%	u	16%	14%	22%
O=C(O)COc1ccccc1/C=N/NC(=O)c1ccc2c(c1)OCCO2	x	1.5µM*	3%	0%	0%
CCCNC(=O)COC(=O)c1cc(-c2ccc(OC)cc2)nc2ccccc12	3%	u	6%	11%	17%
COc1cc2c(cc1NC(=O)COC(=O)Cn1cnc3ccccc31)oc1ccccc12	24%	19µM*	23µM*	28%	u
COc1cc(NS(=O)(=O)c2ccc(NC(=O)c3cccc(F)c3)cc2)nc(OC)n1	-3%	u	x	x	x
O=C(Nc1ccc2oc(-c3cccnc3)nc2c1)c1ccc(Br)o1	-26%	-11%	8%	6%	-1%
COc1cc(NC(=O)CCCN2C(=O)CCn3nc(-c4cn(C)c5ccccc45)cc32)cc(OC)c1	x	-2%	x	x	x
COc1ccccc1CC(=O)O/N=C(\N)c1ccccn1	x	-17%	6%	1%	21%
COc1ccccc1CNC(=O)CSc1ncc2c(n1)-c1cc(Cl)ccc1N(Cc1ccccc1)S2(=O)=O	x	2%	x	x	x
Cc1ccc(NC(=O)c2oc3ccccc3c2NC(=O)C2CCCCC2)cc1	x	0%	x	x	x
CC1(C)CC(=O)c2sc(NC(=O)c3cccs3)nc2C1	2.2µM*	0.76µM*	u	u	0.5µM*
CC(C)C(=O)Nc1cccc(-c2cn3ccccc3n2)c1	-5%[1.84 µM]	11µM*	8%	12%	17%
SMILES	SMN2 splice enh	FLuc counter	ELG1 genotox	NPC1 promoter act	Rab9 promoter act
COC(=O)c1ccccc1NC(=O)Cn1nc(C(F)(F)F)c2c1CCCC2	5%	-14%	x	x	x
CC(=O)c1c(C)[nH]c(C(=O)Nc2cccc(C)n2)c1C	x	8.5µM*	1.6µM*	0.35µM*	0.45µM*
O=S(=O)(Nc1cccc(-c2ccc(N3CCCCC3)nn2)c1)c1cccs1	x	0.95µM*	x	x	x
COC(=O)c1ccccc1NC(=O)C1=C(C)C(=O)OC12CCC(C)CC2 (stereo not drawn)	-8%	-8%	x	x	x
O=C(CSc1nncn2c1cc1occc12)Nc1ccccc1C(F)(F)F	x	-6%	x	x	x
COc1ccc(C(=O)Nn2c(SCC(=O)NC3CCCCC3)nc3ccccc3c2=O)cc1	29%	1.9µM*	u	3.5µM*	4µM*
CC(C)=CCn1cnc2c1C(NOCc1ccccc1)=NCN2	11%	x	x	x	x
Cc1cc(NC(=O)c2cc(CC(C)C)on2)no1	21%	11µM*	13µM*	2%	3%
Nc1nc(Nc2ccccc2F)sc1C(=O)c1ccc(Cl)cc1	14µM*	15µM*	x	x	x

From PubChem BioAssay
